Values joined by “and” are separate entries in the source; they are usually repeats but may differ in a detail not shown here. Identical values can stand only once.

A word on the inhibition: it is the drop in the measured response relative to a control, in per cent.

5'-AMP-activated protein kinase catalytic subunit alpha-1 (Homo sapiens), sequence (Q13131 whole entry, looked up): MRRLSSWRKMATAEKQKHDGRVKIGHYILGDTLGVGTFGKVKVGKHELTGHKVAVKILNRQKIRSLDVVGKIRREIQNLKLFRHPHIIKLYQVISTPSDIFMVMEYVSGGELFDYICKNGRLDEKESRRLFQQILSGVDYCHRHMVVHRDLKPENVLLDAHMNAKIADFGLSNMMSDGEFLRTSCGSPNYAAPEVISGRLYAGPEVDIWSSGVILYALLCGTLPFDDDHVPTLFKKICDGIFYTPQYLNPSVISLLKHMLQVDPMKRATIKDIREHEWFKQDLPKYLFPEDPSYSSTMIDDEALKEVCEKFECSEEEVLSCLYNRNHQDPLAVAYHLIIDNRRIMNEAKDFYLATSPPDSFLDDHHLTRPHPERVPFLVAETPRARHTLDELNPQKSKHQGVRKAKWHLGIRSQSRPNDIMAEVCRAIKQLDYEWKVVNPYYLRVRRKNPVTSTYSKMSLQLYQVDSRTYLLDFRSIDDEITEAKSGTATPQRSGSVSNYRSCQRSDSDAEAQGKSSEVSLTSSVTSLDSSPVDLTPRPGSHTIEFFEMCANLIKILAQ

One assay deals with T1, Serine/threonine-protein kinase Sgk3 (Homo sapiens) (UniProt Q96BR1).
T1 sequence (whole entry): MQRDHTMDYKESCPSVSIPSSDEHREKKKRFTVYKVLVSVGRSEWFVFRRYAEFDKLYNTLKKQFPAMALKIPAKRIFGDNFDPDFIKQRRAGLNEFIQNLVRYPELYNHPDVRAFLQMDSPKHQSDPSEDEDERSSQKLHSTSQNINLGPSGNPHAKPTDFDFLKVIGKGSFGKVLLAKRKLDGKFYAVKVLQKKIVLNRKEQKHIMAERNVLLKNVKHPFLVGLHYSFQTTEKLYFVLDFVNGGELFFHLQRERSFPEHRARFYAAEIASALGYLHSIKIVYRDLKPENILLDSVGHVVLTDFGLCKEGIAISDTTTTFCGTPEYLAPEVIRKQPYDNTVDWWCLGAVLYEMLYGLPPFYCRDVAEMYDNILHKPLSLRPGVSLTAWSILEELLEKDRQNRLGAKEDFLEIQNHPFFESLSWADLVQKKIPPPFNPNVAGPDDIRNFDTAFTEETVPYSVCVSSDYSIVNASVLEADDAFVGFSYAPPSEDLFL
The conditions noted are these: at 1 µM.
Turning to `CCCNc1cccc(-n2ncc3c(N/N=C/c4ccncc4)ncnc32)c1`, the inhibition turned out to be 5.07%.
On the same count and under the same terms, with `COC(=O)Nc1nc2ccc(Oc3ccc(NC(=O)Nc4cc(C(F)(F)F)ccc4F)cc3)cc2s1` the figure was 1.57%; with `N#Cc1ccc2c(-c3ccnc(NC4CC4)n3)c(-c3ccc(F)cc3)nn2c1`, 1.13%.
Still for that read-out and setting: with `Fc1cccc(COc2ccc(Nc3ncncc3C#Cc3ccccc3)cc2Cl)c1` the figure was 7.34%; with `NS(=O)(=O)c1cccc(N/C=C2\C(=O)Nc3ccccc32)c1`, 5.21%; with `COc1ccccc1-c1cc(/C=C2\C(=O)Nc3ncc(Br)cc32)cc(Br)c1O`, 0.16%.
Same read-out and setting: with `COC(=O)Nc1nc2cc(Oc3ccc(NC(=O)Nc4ccccc4)cc3)ccc2[nH]1` the figure was 5.17%; with `O=C(O[C@H]1CN[C@H](C#Cc2cc3ncnc(Nc4ccc5c(cnn5Cc5ccccc5)c4)c3s2)C1)N1CCOCC1`, 0.07%; with `CCn1c(-c2nonc2N)nc2cncc(C(=O)NCCNC)c21`, 66.2%.
Take `Cc1cc(O)cc(C)c1/C=C/c1cncc(C(=O)OC(C)(C)C)c1`: the inhibition was determined as 0.63%.
For the molecule `N#Cc1cccc(Nc2ncc(-c3ccccc3)o2)c1`, the inhibition amounted to 5.3%.
The same measure, in the same setting: for `CNC(=O)c1sc(-n2cnc3cc(OC)c(OC)cc32)cc1OCc1ccccc1C(F)(F)F` the value was 1.89%; for `COc1ccc2ncn(-c3cc(O[C@H](C)c4ccccc4C(F)(F)F)c(C(N)=O)s3)c2c1`, 0.72%; for `COc1ccc(-c2nn3ncccc3c2-c2ccnc(Nc3ccc(F)c(F)c3)n2)cc1`, 6.1%.
Same read-out and setting: with `Cc1cc(O)cc(C)c1/C=C/c1cncc(C(N)=O)c1` the figure was 1.31%; with `Fc1ccc(Nc2nccc(-c3c(-c4ccc(C(F)(F)F)cc4)nn4ncccc34)n2)cc1F`, 1.5%; with `c1ccc(-c2n[nH]cc2-c2ccnc(-c3ccc(OCCn4ccnc4)cc3)c2)nc1`, 2.01%.
Still for that read-out and setting: with `COc1cc(N2CCN(C(C)C)CC2)ccc1Nc1nc(Nc2cccc(F)c2C(=O)O)c2cc[nH]c2n1` the figure was 4.41%; with `CS(=O)(=O)Nc1ccc(-c2cc(-c3ccccc3)cc(C(N)=O)c2N)cc1`, 2.54%.
For `Nc1ncnc2occ(-c3ccc(NC(=O)Nc4cc(C(F)(F)F)ccc4F)cc3)c12`, the inhibition was 1.67% and -1.01%.
As to `COc1cc2c(cc1Nc1nc(Nc3cccc(F)c3C(N)=O)c3cc[nH]c3n1)N(C(=O)CN1CCN(C(C)C)CC1)CC2`, the inhibition turned out to be 0.46%.
Still for that read-out and setting: for `CCS(=O)(=O)c1ccc(OC)c(Nc2ncc(-c3cccc(C(C)=O)c3)o2)c1` the value was 2.93%.
On the same count and under the same terms, with `CC(C)c1ccc(-c2cc(-c3c[nH]nc3-c3ccccn3)ccn2)cc1` the figure was -1.62%; with `O=C(O[C@H]1CN[C@H](C#Cc2cc3ncnc(Nc4ccc5c(ccn5Cc5cc(F)ccc5F)c4)c3s2)C1)N1CCOCC1`, 3.51%; with `CN(c1ccc(NC(=O)NCCN2CCOCC2)cc1)c1ccnc(Nc2ccc(CS(C)(=O)=O)cc2)n1`, 2.63%.
The same measure, in the same setting: with `NS(=O)(=O)c1ccc(N/N=C2\C(=O)Nc3cccc(CCc4ccncc4)c32)cc1` the figure was -0.92%; with `CNC(=O)c1cncc(/C=C/c2ccccc2C)c1`, 4.02%.
In the case of `CN1CCC(C(=O)Nc2n[nH]c3nc(-c4ccc(O)cc4)c(Br)cc23)CC1`, the inhibition was 6.31% and 0.32%.
On the same count and under the same terms, with `COc1c(C(N)=O)cc(-c2ccc(Cl)cc2)cc1-c1ccc(S(N)(=O)=O)cc1` the figure was 3%; with `CN1CCN(Cc2ccc(-c3cc4ncnc(Nc5ccc(OCc6cccc(F)c6)c(Cl)c5)c4s3)o2)CC1`, 2.48% and 5.69%.
The same measure, in the same setting: with `NC(=O)c1ccc2c(-c3ccnc(NCCCO)n3)c(-c3ccc(F)cc3)nn2c1` the figure was 1.28%.

Another assay concerns the target 5'-AMP-activated protein kinase catalytic subunit alpha-1 (Homo sapiens) (UniProt Q13131). The conditions noted are these: at 0.1 µM.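 Note: enzyme tested as the AMPK alpha1 beta1 gamma1 complex, values reported as mean percent inhibition.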
Regarding `CCCNc1cccc(-n2ncc3c(N/N=C/c4ccncc4)ncnc32)c1`, the inhibition came out at 1.8%.
With `COC(=O)Nc1nc2ccc(Oc3ccc(NC(=O)Nc4cc(C(F)(F)F)ccc4F)cc3)cc2s1`, the inhibition was -0.71%.
Same read-out and setting: with `N#Cc1ccc2c(-c3ccnc(NC4CC4)n3)c(-c3ccc(F)cc3)nn2c1` the figure was 0.78%; with `Fc1cccc(COc2ccc(Nc3ncncc3C#Cc3ccccc3)cc2Cl)c1`, 3.44%.
Same read-out and setting: with `NS(=O)(=O)c1cccc(N/C=C2\C(=O)Nc3ccccc32)c1` the figure was 3.31%.
Turning to `COc1ccccc1-c1cc(/C=C2\C(=O)Nc3ncc(Br)cc32)cc(Br)c1O`, the inhibition was 4.85%.
On the same count and under the same terms, with `COC(=O)Nc1nc2cc(Oc3ccc(NC(=O)Nc4ccccc4)cc3)ccc2[nH]1` the figure was 2.62%.
Turning to `O=C(O[C@H]1CN[C@H](C#Cc2cc3ncnc(Nc4ccc5c(cnn5Cc5ccccc5)c4)c3s2)C1)N1CCOCC1`, the inhibition was 1.24%.
As to `CCn1c(-c2nonc2N)nc2cncc(C(=O)NCCNC)c21`, the inhibition came out at 3.01%.
For `Cc1cc(O)cc(C)c1/C=C/c1cncc(C(=O)OC(C)(C)C)c1`, the inhibition was determined as 2.74%.
Still for that read-out and setting: with `N#Cc1cccc(Nc2ncc(-c3ccccc3)o2)c1` the figure was 1.1%; with `CNC(=O)c1sc(-n2cnc3cc(OC)c(OC)cc32)cc1OCc1ccccc1C(F)(F)F`, 3.22%.
Still for that read-out and setting: for `COc1ccc2ncn(-c3cc(O[C@H](C)c4ccccc4C(F)(F)F)c(C(N)=O)s3)c2c1` the value was -0.57%; for `COc1ccc(-c2nn3ncccc3c2-c2ccnc(Nc3ccc(F)c(F)c3)n2)cc1`, 5.22%.
Still for that read-out and setting: for `Cc1cc(O)cc(C)c1/C=C/c1cncc(C(N)=O)c1` the value was 1.98%; for `Fc1ccc(Nc2nccc(-c3c(-c4ccc(C(F)(F)F)cc4)nn4ncccc34)n2)cc1F`, 1.79%; for `c1ccc(-c2n[nH]cc2-c2ccnc(-c3ccc(OCCn4ccnc4)cc3)c2)nc1`, 0.79%.
As to `COc1cc(N2CCN(C(C)C)CC2)ccc1Nc1nc(Nc2cccc(F)c2C(=O)O)c2cc[nH]c2n1`, the inhibition was determined as 3.98%.
As for `CS(=O)(=O)Nc1ccc(-c2cc(-c3ccccc3)cc(C(N)=O)c2N)cc1`, the inhibition worked out at 0.7%.
Same read-out and setting: with `Nc1ncnc2occ(-c3ccc(NC(=O)Nc4cc(C(F)(F)F)ccc4F)cc3)c12` the figure was 2.02% and -1.41%; with `COc1cc2c(cc1Nc1nc(Nc3cccc(F)c3C(N)=O)c3cc[nH]c3n1)N(C(=O)CN1CCN(C(C)C)CC1)CC2`, 1.45%.
Same read-out and setting: with `CCS(=O)(=O)c1ccc(OC)c(Nc2ncc(-c3cccc(C(C)=O)c3)o2)c1` the figure was 2.21%.
Still for that read-out and setting: with `CC(C)c1ccc(-c2cc(-c3c[nH]nc3-c3ccccn3)ccn2)cc1` the figure was -0.34%.
On to `O=C(O[C@H]1CN[C@H](C#Cc2cc3ncnc(Nc4ccc5c(ccn5Cc5cc(F)ccc5F)c4)c3s2)C1)N1CCOCC1`, for which the inhibition was 3.06%.
Same read-out and setting: for `CN(c1ccc(NC(=O)NCCN2CCOCC2)cc1)c1ccnc(Nc2ccc(CS(C)(=O)=O)cc2)n1` the value was 3.65%; for `NS(=O)(=O)c1ccc(N/N=C2\C(=O)Nc3cccc(CCc4ccncc4)c32)cc1`, 4.83%.
The same measure, in the same setting: for `CNC(=O)c1cncc(/C=C/c2ccccc2C)c1` the value was 3.16%; for `CN1CCC(C(=O)Nc2n[nH]c3nc(-c4ccc(O)cc4)c(Br)cc23)CC1`, 5.11% and 1.11%.
Same read-out and setting: for `COc1c(C(N)=O)cc(-c2ccc(Cl)cc2)cc1-c1ccc(S(N)(=O)=O)cc1` the value was 1.83%; for `CN1CCN(Cc2ccc(-c3cc4ncnc(Nc5ccc(OCc6cccc(F)c6)c(Cl)c5)c4s3)o2)CC1`, 2.4% and 5.32%; for `NC(=O)c1ccc2c(-c3ccnc(NCCCO)n3)c(-c3ccc(F)cc3)nn2c1`, 2.28%.

For the origin of these results see ChEMBL document CHEMBL1961873, “Compounds: GSK PKIS; Assays: Nanosyn kinase panel” (2012).
